# Test results published in the supplement of paper PMC8728848.
# Shown is part of a subset that was picked to be rich in the strongest signals.
# B1: Dectin2 (Homo sapiens), Q6EIG7 (protein)
# chain: MMQEQQPQSTEKRGWLSLRLWSVAGISIALLSACFIVSCVVTYHFTYGETGKRLSELHSYHSSLTCFSEGTKVPAWGCCPASWKSFGSSCYFISSEEKVWSKSEQNCVEMGAHLVVFNTEAEQNFIVQQLNESFSYFLGLSDPQGNNNWQWIDKTPYEKNVRFWHLGEPNHSAEQCASIVFWKPTGWGWNDVICETRRNSICEMNKIYL
# Columns and labels:
# Assay in all cases: glycan array binding signal (z-score within array); higher = stronger binding
# Conditions in all cases: glycan notation: IUPAC condensed, linker removed
# [1] = target: Fuc(a1-2)Gal(b1-3)GlcNAc(b1-3)[Gal(b1-4)GlcNAc(b1-6)]Gal(b1-4)Glc
# Procedure, shortened: (§1)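 The Consortium for Functional Glycomics database supplied 3228 glycan arrays, of which those lacking an available protein sequence were dropped. The binding signal, a within-array Z-score, was averaged across arrays of the same protein sequence and across linkers. Negative scores can be read as non-binding.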
# [2] = target: Fuc(a1-2)Gal(b1-3)GlcNAc(b1-3)[Neu5Ac(a2-6)Gal(b1-4)GlcNAc(b1-6)]Gal(b1-4)Glc
# Procedure, shortened: as §1
# [3] = target: Fuc(a1-2)Gal(b1-4)Glc
# Procedure, shortened: as §1
# [4] = target: Fuc(a1-2)Gal(b1-4)GlcNAc6S
# Procedure, shortened: as §1
# [5] = target: Fuc(a1-2)[Gal(a1-3)]Gal(b1-4)GlcNAc(b1-3)[Fuc(a1-2)[Gal(a1-3)]Gal(b1-4)GlcNAc(b1-6)]GalNAc
# Procedure, shortened: as §1
# [6] = target: Fuc(a1-2)[Gal(a1-3)]Gal(b1-4)[Fuc(a1-3)]GlcNAc
# Procedure, shortened: as §1
# [7] = target: Fuc(a1-2)[GalNAc(a1-4)]Gal(b1-4)GlcNAc
# Procedure, shortened: as §1
# [8] = target: Fuc(a1-4)GlcNAc
# Procedure, shortened: as §1
# [9] = target: Gal(b1-3)Gal
# Procedure, shortened: as §1
# [10] = target: Gal(b1-3)GlcNAc(b1-3)Gal(b1-4)GlcNAc(b1-2)Man(a1-3)[Gal(b1-3)GlcNAc(b1-3)Gal(b1-4)GlcNAc(b1-2)Man(a1-6)]Man(b1-4)GlcNAc(b1-4)GlcNAc
# Procedure, shortened: as §1
# [11] = target: Gal(b1-3)GlcNAc(b1-3)Gal(b1-4)GlcNAc(b1-2)[Gal(b1-3)GlcNAc(b1-3)Gal(b1-4)GlcNAc(b1-6)]Man(a1-6)[Gal(b1-3)GlcNAc(b1-3)Gal(b1-4)GlcNAc(b1-2)Man(a1-3)]Man(b1-4)GlcNAc(b1-4)[Fuc(a1-6)]GlcNAc
# Procedure, shortened: as §1
# [12] = target: Gal(b1-3)[Fuc(a1-4)]GlcNAc
# Procedure, shortened: as §1
# [13] = target: Gal(b1-4)Glc6S
# Procedure, shortened: as §1
# [14] = target: Gal(b1-4)GlcNAc(b1-2)[Gal(b1-4)GlcNAc(b1-4)]Man(a1-3)[Gal(b1-4)GlcNAc(b1-2)Man(a1-6)]Man(b1-4)GlcNAc(b1-4)GlcNAc
# Procedure, shortened: as §1
# [15] = target: Gal(b1-4)GlcNAc(b1-2)[Gal(b1-4)GlcNAc(b1-4)]Man(a1-3)[GlcNAc(b1-4)][Gal(b1-4)GlcNAc(b1-2)[Gal(b1-4)GlcNAc(b1-6)]Man(a1-6)]Man(b1-4)GlcNAc(b1-4)GlcNAc
# Procedure, shortened: as §1
# [16] = target: Gal(b1-4)GlcNAc(b1-3)Gal(b1-4)GlcNAc(b1-3)Gal(b1-4)GlcNAc(b1-2)Man(a1-3)[Gal(b1-4)GlcNAc(b1-3)Gal(b1-4)GlcNAc(b1-3)Gal(b1-4)GlcNAc(b1-2)Man(a1-6)]Man(b1-4)GlcNAc(b1-4)[Fuc(a1-6)]GlcNAc
# Procedure, shortened: as §1
# [17] = target: Gal(b1-4)GlcNAc(b1-3)GalNAc
# Procedure, shortened: as §1
# [18] = target: Gal(b1-4)GlcNAc(b1-3)[Fuc(a1-3)GlcNAc(b1-6)]Gal(b1-4)Glc
# Procedure, shortened: as §1
# [19] = target: GlcNAc(b1-3)Gal(b1-4)GlcNAc(b1-3)[GlcNAc(b1-3)Gal(b1-4)GlcNAc(b1-3)]GalNAc
# Procedure, shortened: as §1
# [20] = target: GlcNAc(b1-3)Gal(b1-4)GlcNAc(b1-6)[Gal(b1-3)]GalNAc
# Procedure, shortened: as §1
# [21] = target: GlcNAc(b1-3)[GlcNAc(b1-4)][GlcNAc(b1-6)]GlcNAc
# Procedure, shortened: as §1
# [22] = target: GlcNAc(b1-4)[GlcNAc(b1-6)]GalNAc
# Procedure, shortened: as §1
# [23] = target: Kdn(a2-3)Gal(b1-4)[Fuc(a1-3)]GlcNAc
# Procedure, shortened: as §1
# [24] = target: Man(a1-2)Man(a1-2)Man(a1-3)Man
# Procedure, shortened: as §1
# [25] = target: Man(a1-2)Man(a1-2)Man(a1-6)[Man(a1-3)]Man
# Procedure, shortened: as §1
# [26] = target: Man(a1-2)Man(a1-3)Man
# Procedure, shortened: as §1
# [27] = target: Man(a1-2)Man(a1-3)[Man(a1-2)Man(a1-6)]Man
# Procedure, shortened: as §1
# [28] = target: Man(a1-2)Man(a1-3)[Man(a1-2)Man(a1-6)]Man(a1-6)[Man(a1-2)Man(a1-2)Man(a1-3)]Man
# Procedure, shortened: as §1
# [29] = target: Man(a1-2)Man(a1-6)[Man(a1-3)]Man(a1-6)[Man(a1-2)Man(a1-2)Man(a1-3)]Man
# Procedure, shortened: as §1
# [30] = target: Man(a1-2)Man(a1-6)[Man(a1-3)]Man(a1-6)[Man(a1-2)Man(a1-2)Man(a1-3)]Man(b1-4)GlcNAc(b1-4)GlcNAc
# Procedure, shortened: as §1
# [31] = target: Man(a1-3)[Man(a1-6)]Man(a1-6)[Man(a1-2)Man(a1-3)]Man(b1-4)GlcNAc(b1-4)GlcNAc
# Procedure, shortened: as §1
# [32] = target: Neu5Ac(a2-3)Gal(b1-3)GalNAc
# Procedure, shortened: as §1
# [33] = target: Neu5Ac(a2-3)Gal(b1-3)[Fuc(a1-4)]GlcNAc
# Procedure, shortened: as §1
# [34] = target: Neu5Ac(a2-3)Gal(b1-3)[GlcNAc(b1-6)]GalNAc
# Procedure, shortened: as §1
# [35] = target: Neu5Ac(a2-3)Gal(b1-3)]Neu5Ac(a2-3)Gal(b1-4)]GlcNAc
# Procedure, shortened: as §1
# [36] = target: Neu5Ac(a2-3)Gal(b1-4)GlcNAc(b1-2)Man(a1-3)[GlcNAc(b1-4)][Neu5Ac(a2-3)Gal(b1-4)GlcNAc(b1-2)Man(a1-6)]Man(b1-4)GlcNAc(b1-4)GlcNAc
# Procedure, shortened: as §1
# [37] = target: Neu5Ac(a2-3)Gal6S(b1-4)[Fuc(a1-3)]GlcNAc
# Procedure, shortened: as §1
# [38] = target: Neu5Ac(a2-6)GalNAc
# Procedure, shortened: as §1
# [39] = target: Neu5Ac(a2-6)GalNAc(b1-4)GlcNAc
# Procedure, shortened: as §1
# [40] = target: Neu5Ac(a2-8)Neu5Ac(a2-3)[GalNAc(b1-4)]Gal(b1-4)Glc
# Procedure, shortened: as §1
# [41] = target: Neu5Ac(a2-8)Neu5Gc(a2-3)Gal(b1-4)GlcNAc
# Procedure, shortened: as §1
# [42] = target: Neu5Gc(a2-8)Neu5Gc(a2-3)Gal(b1-4)GlcNAc(b1-3)Gal(b1-4)GlcNAc
# Procedure, shortened: as §1
binder,measurement,setting,value
B1,glycan array binding signal (z-score),[1],-0.199
same,glycan array binding signal (z-score),[2],-0.182
same,glycan array binding signal (z-score),[3],-0.165
same,glycan array binding signal (z-score),[4],0.311
same,glycan array binding signal (z-score),[5],-0.136
same,glycan array binding signal (z-score),[6],-0.1
same,glycan array binding signal (z-score),[7],-0.122
same,glycan array binding signal (z-score),[8],-0.102
same,glycan array binding signal (z-score),[9],-0.111
same,glycan array binding signal (z-score),[10],0.015
same,glycan array binding signal (z-score),[11],1.31
same,glycan array binding signal (z-score),[12],-0.15
same,glycan array binding signal (z-score),[13],-0.188
same,glycan array binding signal (z-score),[14],0.09
same,glycan array binding signal (z-score),[15],-0.17
same,glycan array binding signal (z-score),[16],-0.086
same,glycan array binding signal (z-score),[17],-0.186
same,glycan array binding signal (z-score),[18],-0.161
same,glycan array binding signal (z-score),[19],-0.182
same,glycan array binding signal (z-score),[20],-0.196
same,glycan array binding signal (z-score),[21],1.3
same,glycan array binding signal (z-score),[22],1.29
same,glycan array binding signal (z-score),[23],-0.14
same,glycan array binding signal (z-score),[24],10.3
same,glycan array binding signal (z-score),[25],13.5
same,glycan array binding signal (z-score),[26],4.35
same,glycan array binding signal (z-score),[27],7.43
same,glycan array binding signal (z-score),[28],13.9
same,glycan array binding signal (z-score),[29],3.05
same,glycan array binding signal (z-score),[30],1.38
same,glycan array binding signal (z-score),[31],1.16
same,glycan array binding signal (z-score),[32],0.09
same,glycan array binding signal (z-score),[33],-0.165
same,glycan array binding signal (z-score),[34],-0.193
same,glycan array binding signal (z-score),[35],-0.206
same,glycan array binding signal (z-score),[36],-0.193
same,glycan array binding signal (z-score),[37],-0.193
same,glycan array binding signal (z-score),[38],-0.176
same,glycan array binding signal (z-score),[39],-0.192
same,glycan array binding signal (z-score),[40],-0.177
same,glycan array binding signal (z-score),[41],-0.21
same,glycan array binding signal (z-score),[42],-0.206
